± gives the standard deviation of the averaged measurements. In all, about 25,000 sequences were measured (“ln(normalized median fluorescence intensity)”: median about 10, highest 2% from about 12 on). Only a selection was taken, and the highest values are over-represented in it overall.
tested on: PfAP2-G AP2 domain (GST-tagged); assay: gcPBM binding intensity (ln(normalized median fluorescence intensity)); higher = stronger DNA binding
Method in brief: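 Alexa488 anti-GST antibody, scanned at 488 nm, detected GST-tagged P. falciparum DNA-binding domains that had been expressed in E. coli and incubated for 1 h on an Agilent 4 × 180k array. The array carried primer-extended double-stranded 36-bp intergenic genomic probes and negative controls. Binding intensity is the highest Masliner-normalised natural-log median intensity across replicate spots of either orientation of each probe.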

Sequence	gcPBM binding intensity (ln)
ATATATCATCATGTATGTACACACATACATATATTA [XGTACX_site2814]	11.2 ± 0.74
AAAGGTGTATATAATACACACGTGTGATTAAAATTG [CACACA_site8104]	10.13 ± 0.064
AAAAAAAAAAAAAAAAGTACATATATTATATATATA [XGTACX_site2983]	11.3 ± 0.93
ATGTGATAGAAGTACACACACATATGTATTTATAAT [CACACA_site5075]	11.7 ± 1.1
TACATAAACATTTATACACACATTATATATACATAT [CACACA_site8028]	10.12 ± 0.064
ACAGACGTTCAAAGGTGTACGCAAAATGAATAATAT [XGTACX_site7565]	11.6 ± 1
AGTAAATATATTATATGTACGTATCATAAAATATAT [XGTACX_site1567]	11.6 ± 0.86
TATGATTCATAATAGTGTACGTAAAAATTGACTAGA [XGTACX_site5376]	11.7 ± 1
AAAAAAAAAAAAAGTACACACATACAGATAAATATA [CACACA_site5067]	11.6 ± 1
TATGTATTCATATGTTGTACATTATATATAATAAGT [XGTACX_site6589]	11.2 ± 0.79
TTTATACAAATATGTACACACTAAATATATATTATG [CACACA_site4413]	11.5 ± 0.77
GATAACAATATGTGTACACATTTATATCTCCACATA [CACACA_site5442]	11.7 ± 0.83
AAATTACCCTTGTGTACACATATATTATCTGTATTA [CACACA_site4514]	12 ± 1.4
CTACACACTTATAAATGTACAGGATTTAAGTATATG [XGTACX_site8245]	10.9 ± 0.49
AGAAAAAAAAAAAAATGTACAGACTTTTTCTTATAA [XGTACX_site6481]	11 ± 0.55
AATAAATATATGTACACACACAAATATATACATATC [CACACA_site1903]	11.3 ± 0.63
ATATATATTAACAATACACACGTGTATACCTTATTG [CACACA_site5258]	10.5 ± 0.22
AACATATAAATGATATGTACACACATTTATATATAT [XGTACX_site7364]	11.4 ± 0.53
TTATAAATATAATATTGTACAAAATTTTAACATGTC [XGTACX_site5259]	10.9 ± 0.59
ATATAGAACACCTGTGCATGCAAGTGCTAAAAAATT [TGCATGCA_site213]	10.2 ± 0.2
CCTTTATAAAAAAGTAGTACACAATGAATTTATAAT [XGTACX_site5523]	11.8 ± 1
TGAAAAGAAAACACATGTACAAATATATAAATATAA [XGTACX_site6098]	10.8 ± 0.35

Sequence	gcPBM binding intensity (ln)
TATTCCAAAAATGTGTGTACATAAATACAATATTAT [XGTACX_site2653]	11.4 ± 0.89
AATAAATAAATATATTGTACATATATATATATATAT [XGTACX_site8627]	11 ± 0.53
AAATAATTAAAAAAAAGTACACATGTGACTACATAT [XGTACX_site8767]	11.4 ± 0.71
CATATAAAAATGTGCACACACACACCCATATATATT [CACACA_site1526]	10.4 ± 0.41
AATATATATATGTGTACACATCCAAAATAGGCATAC [CACACA_site5705]	11.7 ± 1.1
ATCTTATCATTTTAAAGTACATAATTAATTCTTTTT [XGTACX_site3999]	11.2 ± 0.67
TTTTTAAAACATCACTGTACCCGTTATGGTGAACAT [XGTACX_site3483]	11.7 ± 1.2
TATTTTACACATTTACGTACATAAATATATATATAT [XGTACX_site8788]	11.6 ± 0.95
ATATAAATGAATATATGTACATATATATATATATAT [XGTACX_site6361]	11.2 ± 0.52
GAAAACAAATATGTAGCACACATTCACATAATATAT [CACACA_site8731]	9.97 ± 0.014
GTTATAAAATATGGCACACAAAATGTAAGTAAATGA [CACACA_site1458]	10.5 ± 0.2
AAAAGAACAATGAAGTGTACTAATAATTATTTATGT [XGTACX_site6649]	11.3 ± 0.79
TTTATTAAAACAAAATGTACACACATATAATTTAAT [XGTACX_site1637]	11.2 ± 0.68
TAAAATTTTTGTTTTTGTACGAAACATCAATTTTAC [XGTACX_site4963]	10.7 ± 0.34
CACCCACCCACATACACACACATACACATATATATA [CACACA_site1722]	10.2 ± 0.25
ATATAAAACAACGGGTGTACAAAAAAATAAATAATA [XGTACX_site4094]	11.3 ± 0.76
TTTATTTATTTTTGTTGTACACTTGTATATATTATT [XGTACX_site6486]	11.4 ± 0.8
TTTTATTTATCTTAATGTACACATTTATATATATAT [XGTACX_site8588]	11.7 ± 1.3
TTTTTCCAATCAGATGCATGTTACTATATTTGGTTC [TGCATGCA_site52]	9.96 ± 0.014
ATAAAACAAATGAGTACACACACATAAAAATTGAAA [CACACA_site7949]	11.6 ± 1.2
TAAAATATTACGTGTACACATAAATAAAAATAAAAA [CACACA_site5066]	11.8 ± 0.92
ATTTTATCTTTAAACTGTACGTATTAATATGTAGAA [XGTACX_site3077]	11.7 ± 1.1
